A selection: hits, their analogues and other compounds. The true share with any hit is near 4.2%.
NLRP3 yeast inh: blocks the NALP3 inflammasome reconstituted in yeast; inhibition, % at 10 µM; 0.39% of 330,000 active; Yeast reconstituted NLRP3/ASC/caspase-1, beta-gal luminescence, 24 h;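 active means inhibition of 50% or more; inactive means inhibition below 50%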
TIM10 inh: TIM10 yeast growth inhibition; AID 463195; S. cerevisiae TIM10 strain growth, BacTiter-Glo luminescence, 24 h; inhibition, % at 10 µM; 1.4% of 330,000 active;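 active means inhibition of 40% or more at the single tested concentration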;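 further: wild-type TIM10 isogenic control strain grown at permissive 25 °C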
NALP1 inh: inhibitors of NALP1 inflammasome in yeast; 0.61% of 280,000 active; inhibition, % at 10 µM; S. cerevisiae NALP1/ASC/caspase-1 growth, X-gal OD620, 72 h; AID 2071; in the data active means inhibition mostly above about 24%, no sharp cut-off; inactive means mostly below about 32%
tim23-1 inh: tim23-1 yeast growth inhibition; S. cerevisiae tim23-1 growth, BacTiter-Glo luminescence, 24 h; inhibition, % at 20 µM; 1.3% of 330,000 active; AID 463212;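 active means growth inhibition of the mutant yeast at or above 50%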;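 further: temperature-sensitive mutant grown at 25 °C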
PfHsp90 set2: growth inhibition of yeast expressing Plasmodium Hsp90 | S. cerevisiae expressing PfHsp90, BacTiter-Glo ATP, 48 h; yeast lacking PDR1 and PDR3 efflux regulators | inhibition, % at 9.4 µM | 0.32% of 310,000 active | AID 504621;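 active means every replicate shows inhibition above about 80%, whatever the replicate mean, limit read from the data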
tim10-1 inh: inhibits growth of tim10-1 mutant yeast | AID 463190 | S. cerevisiae tim10-1 ts strain growth, BacTiter-Glo, 24 h | 2.2% of 330,000 active | inhibition, % at 20 µM;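 active means inhibition of at least 40%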;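 further: mutant grown at 25 °C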
TIM10 conf: TIM10 yeast growth inhibition, confirmed; shares compounds with TIM10 inh; S. cerevisiae tim10 strain growth, BacTiter-Glo luminescence, 24 h; inhibition, % at 10 µM; 63% of 4,600 active; AID 463215;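 active means inhibition of yeast growth at or above a set limit in either of two replicates at 10 µM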; further: this counterscreen used the strain with wild-type TIM10
tim23-1 conf: tim23-1 yeast growth inhibition, confirmed; shares compounds with tim23-1 inh; S. cerevisiae tim23-1 growth, BacTiter-Glo luminescence, 24 h; inhibition, % at 20 µM; 83% of 4,400 active; AID 463218;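 active means inhibition above about 39% in either of two replicate wells at 20 µM, limit read from the data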;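 further: temperature-sensitive tim23-1 mutant grown at 25 °C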
Each line names hits and unclear results; the compound was inactive in the other large screens (follow-up assays come after a bar, where shown).

Oc1ccc(Cl)cc1C=Nc1ccc2c3c(cccc13)CC2	tim23-1 inh 62.8 | tim23-1 conf 61.9
O=C1CCN(Cc2ccccc2)C=C1c1ccc(Cl)cc1	none (no result: NALP1 inh)
Cc1csc(CNC(=O)c2cc(COc3c(C)cccc3C)on2)n1	none
N/C(=N\OC(=O)c1cc(Br)ccc1Cl)c1ccccn1	TIM10 inh 45.2, tim23-1 inh 62.2 | TIM10 conf 65.2 | tim23-1 conf 45.5
Cn1c(SCc2ccc(Br)cc2)nnc1-c1ccccn1	tim23-1 inh 52.4 | tim23-1 conf inactive
COc1ccc(/C(N)=N/OC(=O)c2ccco2)cc1	none
CCc1ccc(CN(C)C(=O)c2cc(COc3ccc(-n4cncn4)cc3)on2)cc1	TIM10 inh 55.6, tim23-1 inh 54.1 | TIM10 conf 46.1 | tim23-1 conf 52.5
O=C(Nc1nccs1)c1ccc(Br)s1	tim23-1 inh 63.7 | tim23-1 conf 52.1
Cc1ccnc2c1ccc1c(C)ccnc12	TIM10 inh 50.0, tim23-1 inh 70.9 (no result: NALP1 inh) | TIM10 conf inactive | tim23-1 conf 59.7
COc1ccc(S(=O)(=O)N2CCOC23CCN(S(=O)(=O)c2ccc(Cl)cc2)CC3)cc1	tim23-1 inh 52.4 (no result: NALP1 inh, PfHsp90 set2) | tim23-1 conf 41.9
c1ccc(-c2cc3ccccc3cn2)cc1	tim23-1 inh 50.6 (no result: NALP1 inh) | tim23-1 conf 75.4
COc1ccc(CCNc2oc(-c3ccc(C)cc3)nc2C#N)cc1OC	TIM10 inh 53.1, tim23-1 inh 55.2 | TIM10 conf 60.8 | tim23-1 conf 75.8
CCc1c(C2(O)CCCCC2)[nH]c2cc(C(F)(F)F)ccc12	TIM10 inh 50.8, tim23-1 inh 67.1 | TIM10 conf 61.3 | tim23-1 conf inactive
CC1CC(C)CN(C(=S)Nc2ccc(SC(F)F)cc2)C1 (stereo not given)	TIM10 inh 52.4, tim23-1 inh 54.2 | TIM10 conf inactive | tim23-1 conf 52.4
CCCCCn1c(-c2ccco2)nc2nc3ccccc3nc21	none
CCOC(=O)c1cnc(-n2nc(C)cc2C)nc1NC1CCCCC1	tim23-1 inh 54 | tim23-1 conf 43
Cn1c(C(=O)Nc2ccc3c(c2)OCCO3)cc2sccc21	TIM10 inh 55.7, tim23-1 inh 56.2 | TIM10 conf inactive | tim23-1 conf 43.5
Cc1cccc(Oc2sc(C(=O)c3ccccc3)c(N)c2C#N)c1	tim23-1 inh 55.3 | tim23-1 conf 41.6
OC[C@@H]1[C@@H](c2ccccc2)C(c2ccccc2)=NN1c1ccccc1	none (no result: NLRP3 yeast inh, NALP1 inh)
CCOc1ccc(OCCOCCn2ccnc2)cc1	none
O=C1C(=O)N(C/C=C/c2ccccc2)c2ccccc21	tim23-1 inh 75.8 | tim23-1 conf inactive
CCCCCc1cc(=O)c2ccccc2o1	none (no result: NALP1 inh)
O=C(CCl)Nc1cccc(-c2cnc3ccccc3n2)c1	TIM10 inh 40.4, tim23-1 inh 63.3 | TIM10 conf inactive | tim23-1 conf 40.4
Clc1ccc(-c2cn3cccnc3n2)cc1	tim23-1 inh 53.1 | tim23-1 conf inactive
CC(C)CCN(C(=O)Nc1ccc(Cl)cc1)C1CCN(C(C)C)CC1	none
CC(C)(C)OC(=O)NCCc1nnc(SCC(=O)Nc2cccc(Cl)c2)o1	none
CCOC(=O)C1CCN(C(=O)c2ccccc2)C(CC)C1=O (stereo not given)	none (no result: NLRP3 yeast inh, TIM10 inh, NALP1 inh, tim23-1 inh, tim10-1 inh)
N/C(=N\OC(=O)c1ccc(Cl)cc1[N+](=O)[O-])c1ccccn1	TIM10 inh 62.3, tim23-1 inh 77.4 | TIM10 conf 70.8 | tim23-1 conf 71.4
COc1ccc(C(=O)N/N=C\c2coc3ccccc3c2=O)cc1	tim23-1 inh 51 | tim23-1 conf 43
C[C@]1(CO)CCC[C@@]2(C)C1CC[C@@H](CO)[C@@H]2CCc1ccoc1 (stereo not given in full)	none
CC1(C)CC(=O)C(N=Nc2ccc3ncsc3c2)=C(O)C1	tim23-1 inh 60 | tim23-1 conf inactive
O=C(c1ccccc1)N1CCCCC(Sc2nnc3ccccn23)C1=O (stereo not given)	none
CC[C@@H]1C(c2cccc(Cl)c2)=NN(c2ccc(Br)cc2)[C@H]1C(=O)N1CCOC1=O	none (no result: NLRP3 yeast inh, NALP1 inh)
N/C(=N\OC(=O)c1cc([N+](=O)[O-])ccc1Cl)c1ccccn1	none
O=C(/C=C/c1ccccc1Cl)OCC(=O)c1ccc[nH]1	tim23-1 inh 53 (no result: NALP1 inh) | tim23-1 conf 45
CCCOc1nc2ccccc2cc1/C=C/C(=O)O	none
CN(/N=C\c1ccc(O)c(O)c1)c1nc(-c2ccccc2)cc(-c2ccccc2)n1	tim23-1 inh 55 | tim23-1 conf 41
CC(=O)Nc1ccc(-c2nnn(CC(=O)c3ccc(F)cc3)n2)cc1Cl	none (no result: NALP1 inh)
O=C(NC1CCN(Cc2ccccc2)CC1)c1cccc(S(=O)(=O)Nc2ccc(F)cc2)c1	none (no result: NALP1 inh)
COc1ccc(-c2cc(C(F)(F)F)nc(SCC(=O)N3CCOCC3)n2)cc1OC	none
CCN(CC)CC#CCC(O)(c1ccccc1)c1ccccc1	none
Cc1cc(-c2onc(C)c2C(=O)Oc2ccc(Cl)cc2)no1	none
O=C(NC(=S)NNC(=O)c1ccccc1O)c1ccccc1	TIM10 inh 48.5, tim23-1 inh 61.5 | TIM10 conf 42.3 | tim23-1 conf inactive
Cc1ccc(/C=C2/SC(=O)NC2=S)o1	none
Cc1ccccc1C(=O)Oc1ccc(Sc2ccc(O)cc2)cc1	tim23-1 inh 57 (no result: PfHsp90 set2) | tim23-1 conf inactive
CCCc1ccc(C(=O)O/N=C(\N)c2ccccn2)cc1	TIM10 inh 51.6, tim23-1 inh 50.5 | TIM10 conf 64.3 | tim23-1 conf 57.0
O=C(O)/C=C\C(=O)Nc1ccc(Oc2ccc(Br)cc2)cc1	tim23-1 inh 53.1 | tim23-1 conf inactive
CCN(CC)S(=O)(=O)c1cc(NC(=O)C2CC(=O)N(Cc3ccccc3)C2)ccc1Cl (stereo not given)	none (no result: NALP1 inh)
O=C(/C=C/c1cccc([N+](=O)[O-])c1)c1ccco1	TIM10 inh 62.5, NALP1 inh 47.1, tim23-1 inh 63.9, PfHsp90 set2 85.2 | TIM10 conf 76.0 | tim23-1 conf inactive
O=C(COC(=O)/C=C/c1ccc2c(c1)OCO2)NCc1ccccc1	none (no result: NALP1 inh)
COc1cc2cnc(-c3ccccc3)cc2cc1OC	tim23-1 inh 51.7 (no result: NALP1 inh) | tim23-1 conf 44.5
O=C(COc1cc2oc(=O)cc(-c3ccccc3)c2cc1Cl)NCCN1CCOCC1	none
Nc1ccc(N=Nc2ccccc2O)c(N)c1	tim23-1 inh 55.0 (no result: NALP1 inh, PfHsp90 set2) | tim23-1 conf 46.3
Cn1c(C=O)c(C#Cc2ccccc2)c2ccccc21	tim23-1 inh 58.3 (no result: NALP1 inh) | tim23-1 conf 63.0
CCOc1cccc(CNCc2ccc(C(=O)O)cc2)c1	tim23-1 inh 89.0 | tim23-1 conf inactive
CC(=O)N(c1cccc(Br)c1)c1nc(C)cc(C)c1C#N	none
